# Source: the supplement of paper PMC10849652
# Of roughly 7,900 targets only a part is listed; those with a hit were picked by preference. About 0.6% of all pairs of compound and target were hits. Unmarked numbers belong to inactive results.
# Key:
# Assay in all cases: log2 fold change, soluble protein after heating vs DMSO (PISA); higher = thermal stabilisation; K562 cells, 10 uM, 30 min; active = over 0.2 and 3.5 SD of the protein, either way, in both replicates (recomputed)
# [1] = compound: NC(=O)Nc1cc(-c2cccc(F)c2)sc1C(=O)N[C@H]1CCCNC1
# Summary of the method: (§1)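 For each measurement, 10 μM compound was applied for 30 min to K562 cells at 2×10^6 cells/mL. Aliquots were heated for 3 min across 48°C-58°C, pooled, and extracted in PBS with 0.5% NP-40 at 4°C; the supernatant after 21,000xg for 90 min was soluble protein. This was quantified by TMTpro 16plex LC-MS/MS with channel sums equalised, and thermal stability was reported relative to control samples from duplicates, on a log2 fold-change scale.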
# [2] = compound: NC(=O)c1cnc(N[C@@H]2CCCC[C@@H]2N)nc1Nc1cccc(-n2nccn2)c1
# Summary of the method: as §1
# [3] = compound: NC1(c2ccc(-c3nc4ccn5c(=O)[nH]nc5c4cc3-c3ccccc3)cc2)CCC1
# Summary of the method: as §1
# [4] = compound: NCC(=O)Nc1ccc(-n2nc(C(F)(F)F)cc2-c2ccc3c(ccc4ccccc43)c2)cc1
# Summary of the method: as §1
# entinostat = compound: Nc1ccccc1NC(=O)c1ccc(CNC(=O)OCc2cccnc2)cc1 [entinostat]
# Summary of the method: as §1
# vorinostat = compound: O=C(CCCCCCC(=O)Nc1ccccc1)NO [vorinostat]
# Summary of the method: as §1
# citarinostat = compound: O=C(CCCCCCNC(=O)c1cnc(N(c2ccccc2)c2ccccc2Cl)nc1)NO [citarinostat]
# Summary of the method: as §1
# silmitasertib = compound: O=C(O)c1ccc2c(c1)nc(Nc1cccc(Cl)c1)c1ccncc12 [silmitasertib]
# Summary of the method: as §1
# [5] = compound: O=C1NC(=O)C(c2cnc3ccccn23)=C1c1cn2c3c(cc(F)cc13)CN(C(=O)N1CCCCC1)CC2
# Summary of the method: as §1
# [6] = compound: c1cc(OCCN2CCCCC2)cc(-c2n[nH]c3ccc(-c4nnc[nH]4)cc23)c1
# Summary of the method: as §1
# Sequence of UniProt Q9BVP2 (Q9BVP2 whole entry, looked up): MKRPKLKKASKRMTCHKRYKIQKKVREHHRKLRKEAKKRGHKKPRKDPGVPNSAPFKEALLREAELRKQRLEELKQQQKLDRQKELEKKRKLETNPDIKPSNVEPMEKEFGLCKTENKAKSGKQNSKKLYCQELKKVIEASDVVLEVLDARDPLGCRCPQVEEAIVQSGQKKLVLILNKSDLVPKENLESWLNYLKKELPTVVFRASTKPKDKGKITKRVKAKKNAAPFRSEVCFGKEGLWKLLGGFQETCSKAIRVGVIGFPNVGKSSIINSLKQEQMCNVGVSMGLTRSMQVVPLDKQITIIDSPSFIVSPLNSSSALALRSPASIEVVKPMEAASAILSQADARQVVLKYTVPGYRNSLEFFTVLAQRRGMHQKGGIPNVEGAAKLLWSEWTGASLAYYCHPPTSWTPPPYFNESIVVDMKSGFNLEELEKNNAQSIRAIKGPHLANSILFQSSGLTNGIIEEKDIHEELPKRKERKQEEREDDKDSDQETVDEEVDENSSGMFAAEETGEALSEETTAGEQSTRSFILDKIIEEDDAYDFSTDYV
# Sequence of UniProt P52789 (P52789 whole entry, looked up): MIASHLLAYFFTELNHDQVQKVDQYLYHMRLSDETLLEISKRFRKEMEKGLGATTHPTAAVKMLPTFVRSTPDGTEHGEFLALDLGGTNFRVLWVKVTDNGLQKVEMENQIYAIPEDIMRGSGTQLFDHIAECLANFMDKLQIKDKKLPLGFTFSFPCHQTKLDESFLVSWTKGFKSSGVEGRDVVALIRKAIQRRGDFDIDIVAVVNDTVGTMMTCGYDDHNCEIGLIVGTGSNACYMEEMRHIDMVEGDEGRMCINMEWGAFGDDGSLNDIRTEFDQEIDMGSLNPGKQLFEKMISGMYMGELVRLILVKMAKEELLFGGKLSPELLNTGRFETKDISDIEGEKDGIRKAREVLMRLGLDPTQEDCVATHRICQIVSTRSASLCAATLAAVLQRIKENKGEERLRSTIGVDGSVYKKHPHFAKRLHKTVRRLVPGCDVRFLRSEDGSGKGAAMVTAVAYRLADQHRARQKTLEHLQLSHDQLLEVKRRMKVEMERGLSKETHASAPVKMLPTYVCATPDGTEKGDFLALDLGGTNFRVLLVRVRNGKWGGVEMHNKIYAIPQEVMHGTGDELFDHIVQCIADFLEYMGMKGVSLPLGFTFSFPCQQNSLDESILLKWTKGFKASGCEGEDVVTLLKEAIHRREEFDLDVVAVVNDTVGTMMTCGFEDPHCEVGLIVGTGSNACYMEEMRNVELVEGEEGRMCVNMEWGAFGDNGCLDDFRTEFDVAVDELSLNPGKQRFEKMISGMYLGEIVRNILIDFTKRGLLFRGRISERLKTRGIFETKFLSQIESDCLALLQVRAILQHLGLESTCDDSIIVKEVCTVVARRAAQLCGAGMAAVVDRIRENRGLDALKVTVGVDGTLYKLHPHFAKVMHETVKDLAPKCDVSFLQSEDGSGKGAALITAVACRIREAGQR
# Sequence of UniProt P52657 (P52657 whole entry, looked up): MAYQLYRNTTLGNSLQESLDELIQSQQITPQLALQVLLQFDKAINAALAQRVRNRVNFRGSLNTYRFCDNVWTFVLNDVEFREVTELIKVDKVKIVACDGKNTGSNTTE
# Sequence of UniProt Q10471 (Q10471 whole entry, looked up): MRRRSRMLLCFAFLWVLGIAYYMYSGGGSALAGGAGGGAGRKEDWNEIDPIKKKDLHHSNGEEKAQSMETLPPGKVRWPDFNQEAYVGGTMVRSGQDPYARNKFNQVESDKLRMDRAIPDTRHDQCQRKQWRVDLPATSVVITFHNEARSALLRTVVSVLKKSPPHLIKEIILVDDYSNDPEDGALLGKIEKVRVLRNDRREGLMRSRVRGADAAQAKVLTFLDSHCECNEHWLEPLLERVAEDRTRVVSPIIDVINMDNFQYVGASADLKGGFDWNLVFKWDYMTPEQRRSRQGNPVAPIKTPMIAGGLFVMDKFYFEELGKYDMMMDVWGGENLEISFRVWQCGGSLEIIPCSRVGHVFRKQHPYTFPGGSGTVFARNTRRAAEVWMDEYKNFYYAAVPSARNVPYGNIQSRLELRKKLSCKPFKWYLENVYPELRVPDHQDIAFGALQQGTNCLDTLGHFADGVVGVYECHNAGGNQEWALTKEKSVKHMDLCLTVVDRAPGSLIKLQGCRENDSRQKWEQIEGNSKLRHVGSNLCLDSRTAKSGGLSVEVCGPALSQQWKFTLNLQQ
# Sequence of UniProt Q9UKN8 (Q9UKN8 whole entry, looked up): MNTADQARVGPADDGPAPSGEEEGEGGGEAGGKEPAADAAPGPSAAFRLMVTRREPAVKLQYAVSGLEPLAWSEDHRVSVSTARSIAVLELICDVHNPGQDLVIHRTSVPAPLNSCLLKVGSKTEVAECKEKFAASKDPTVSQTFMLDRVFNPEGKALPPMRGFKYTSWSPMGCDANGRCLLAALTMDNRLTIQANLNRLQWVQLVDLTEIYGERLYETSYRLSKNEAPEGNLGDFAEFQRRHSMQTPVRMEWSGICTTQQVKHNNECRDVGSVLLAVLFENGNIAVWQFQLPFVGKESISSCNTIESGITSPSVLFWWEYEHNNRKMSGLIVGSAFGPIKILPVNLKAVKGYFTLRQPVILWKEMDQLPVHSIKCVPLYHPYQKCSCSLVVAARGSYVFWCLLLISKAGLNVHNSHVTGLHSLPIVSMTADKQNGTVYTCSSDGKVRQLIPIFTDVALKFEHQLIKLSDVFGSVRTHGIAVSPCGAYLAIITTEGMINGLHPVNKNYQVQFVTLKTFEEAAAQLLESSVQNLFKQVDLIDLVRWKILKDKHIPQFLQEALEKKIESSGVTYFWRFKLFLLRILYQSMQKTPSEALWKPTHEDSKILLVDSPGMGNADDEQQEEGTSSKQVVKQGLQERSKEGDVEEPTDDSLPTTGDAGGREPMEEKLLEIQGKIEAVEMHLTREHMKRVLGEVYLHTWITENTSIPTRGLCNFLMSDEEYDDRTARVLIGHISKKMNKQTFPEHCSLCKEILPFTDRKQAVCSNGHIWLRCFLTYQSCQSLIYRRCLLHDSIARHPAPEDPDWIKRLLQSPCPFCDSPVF
# Sequence of UniProt P08236 (P08236 whole entry, looked up): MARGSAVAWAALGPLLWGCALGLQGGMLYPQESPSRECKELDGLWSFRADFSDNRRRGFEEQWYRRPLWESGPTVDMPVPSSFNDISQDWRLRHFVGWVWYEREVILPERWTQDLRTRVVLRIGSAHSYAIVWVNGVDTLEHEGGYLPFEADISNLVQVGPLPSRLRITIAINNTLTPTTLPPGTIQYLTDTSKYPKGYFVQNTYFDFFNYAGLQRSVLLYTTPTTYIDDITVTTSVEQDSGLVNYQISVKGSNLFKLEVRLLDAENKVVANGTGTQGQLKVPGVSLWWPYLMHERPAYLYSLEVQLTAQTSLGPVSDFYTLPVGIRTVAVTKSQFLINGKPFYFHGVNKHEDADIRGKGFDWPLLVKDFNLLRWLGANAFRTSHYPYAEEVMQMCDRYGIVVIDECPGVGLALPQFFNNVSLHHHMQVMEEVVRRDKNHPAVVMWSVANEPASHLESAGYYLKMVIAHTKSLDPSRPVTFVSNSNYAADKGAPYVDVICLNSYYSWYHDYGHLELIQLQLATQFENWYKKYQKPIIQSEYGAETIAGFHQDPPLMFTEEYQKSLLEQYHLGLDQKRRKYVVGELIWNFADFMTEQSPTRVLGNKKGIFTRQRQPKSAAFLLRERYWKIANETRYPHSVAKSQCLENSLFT
# Sequence of UniProt O43524 (O43524 whole entry, looked up): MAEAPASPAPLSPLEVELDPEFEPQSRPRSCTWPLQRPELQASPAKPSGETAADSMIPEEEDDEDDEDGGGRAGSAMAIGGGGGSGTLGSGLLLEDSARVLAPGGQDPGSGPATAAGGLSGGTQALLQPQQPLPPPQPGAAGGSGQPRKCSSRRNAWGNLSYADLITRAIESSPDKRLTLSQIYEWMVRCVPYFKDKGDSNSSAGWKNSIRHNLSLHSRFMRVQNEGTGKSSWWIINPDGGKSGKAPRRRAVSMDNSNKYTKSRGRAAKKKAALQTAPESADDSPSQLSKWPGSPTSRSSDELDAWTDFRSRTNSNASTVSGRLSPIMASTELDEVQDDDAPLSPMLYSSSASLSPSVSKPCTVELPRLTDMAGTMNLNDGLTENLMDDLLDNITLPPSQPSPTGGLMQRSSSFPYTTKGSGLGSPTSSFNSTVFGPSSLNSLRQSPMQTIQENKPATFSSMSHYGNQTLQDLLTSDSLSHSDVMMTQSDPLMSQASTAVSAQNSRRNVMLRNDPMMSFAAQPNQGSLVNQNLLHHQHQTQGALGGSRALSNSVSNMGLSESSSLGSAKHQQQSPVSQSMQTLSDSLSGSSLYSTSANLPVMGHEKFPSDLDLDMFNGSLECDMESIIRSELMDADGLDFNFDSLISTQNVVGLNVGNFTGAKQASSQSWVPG
# Sequence of UniProt P54803 (P54803 whole entry, looked up): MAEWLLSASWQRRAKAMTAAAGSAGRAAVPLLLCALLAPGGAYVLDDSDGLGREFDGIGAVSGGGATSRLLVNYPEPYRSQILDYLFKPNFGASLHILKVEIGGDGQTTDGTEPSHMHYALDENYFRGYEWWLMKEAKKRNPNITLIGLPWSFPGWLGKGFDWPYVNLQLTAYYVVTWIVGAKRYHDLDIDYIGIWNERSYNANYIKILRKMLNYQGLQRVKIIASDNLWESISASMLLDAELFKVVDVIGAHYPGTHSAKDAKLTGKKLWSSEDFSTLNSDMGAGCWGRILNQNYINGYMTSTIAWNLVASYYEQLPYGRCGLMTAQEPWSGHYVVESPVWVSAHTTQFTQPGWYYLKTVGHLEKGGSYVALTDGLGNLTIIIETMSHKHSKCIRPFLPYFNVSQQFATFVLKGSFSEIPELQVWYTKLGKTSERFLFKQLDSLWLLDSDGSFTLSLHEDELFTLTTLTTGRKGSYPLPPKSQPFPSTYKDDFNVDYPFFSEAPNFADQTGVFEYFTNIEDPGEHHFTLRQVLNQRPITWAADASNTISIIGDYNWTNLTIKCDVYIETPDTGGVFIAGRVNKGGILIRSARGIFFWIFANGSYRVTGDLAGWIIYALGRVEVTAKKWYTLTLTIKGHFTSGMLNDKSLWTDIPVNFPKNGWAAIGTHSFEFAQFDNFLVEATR
Target,log2 fold change [1],log2 fold change [2],log2 fold change [3],log2 fold change [4],log2 fold change (entinostat),log2 fold change (vorinostat),log2 fold change (citarinostat),log2 fold change (silmitasertib),log2 fold change [5],log2 fold change [6]
GNB2 (UniProt P62879),-0.073,-0.012,0.022,-0.014,-0.037,-0.047,-0.01,0.028,-0.075,-0.049
FIBP (UniProt O43427),-0.018,0.023,0.011,-0.117,-0.005,-0.067,0.297,-0.05,-0.031,-0.106
GPX4 (UniProt P36969),-0.006,0.079,-0.052,0.032,-0.107,-0.082,-0.391 (active),0.004,-0.006,-0.049
HMOX2 (UniProt P30519),-0.022,-0.028,-0.094,-0.026,0.018,0.029,0.023,0,0.013,-0.03
HK2 (UniProt P52789),0.003,-0.012,-0.059,0.016,0.022,0.048,0.046,-0.021,-0.065,-0.059
GTF3C4 (UniProt Q9UKN8),-0.015,-0.012,-0.077,-0.04,0.024,-0.103,0.04,0.03,-0.013,-0.019
GALC (UniProt P54803),0.015,0.016,-0.165,0.001,-0.012,-0.138,0.017,0.042,0,0.096
GGT7 (UniProt Q9UJ14),-0.034,0.04,-0.076,0.288 (active),-0.081,0.062,0.058,-0.009,-0.061,0.002
HIST2H2BF isoform 2 (UniProt Q5QNW6),0.048,0.225,0.48,-0.029,0.159,0.123,-0.001,-0.064,0.101,0.016
GBF1 (UniProt Q92538),-0.026,-0.012,-0.122,-0.058,0.053,0.144,0.124,-0.018,-0.001,-0.023
GAPVD1 isoform 6 (UniProt Q14C86),0.009,-0.077,-0.139,-0.073,0.049,0.063,0.087,0.124,0.003,-0.048
FBL (UniProt P22087),0.095,0.165,0.455,0.067,-0.109,0.005,-0.109,0.232,0.13,-0.237
GNPAT (UniProt O15228),0.02,-0.008,-0.066,0,0.021,-0.008,0.041,-0.041,-0.061,-0.02
HMGCR isoform 3 (UniProt P04035),0.184,-0.115,0.048,-0.022,0.082,-0.019,-0.175,-0.08,0.15,0.081
HIP1R (UniProt O75146),-0.032,-0.001,-0.138,0.014,0.027,0.069,0.022,0,-0.024,-0.005
IFI30 (UniProt P13284),0.035,0.127,-0.048,0.083,-0.052,0.03,0.059,-0.052,0.128,-0.028
FOXO3 (UniProt O43524),-0.395,-0.089,-0.025,-0.072,-0.063,0.222,0.002,-0.136,-0.046,0.035
GTF2A2 (UniProt P52657),0.023,-0.028,-0.038,-0.008,0.03,-0.044,0.058,-0.008,-0.014,0
GNL3 (UniProt Q9BVP2),0.08,-0.061,-0.098,-0.088,-0.069,-0.131,0.134,-0.066,-0.027,0.041
GUSB (UniProt P08236),-0.044,0.029,0.047,0.067,-0.066,0.049,0.148,-0.011,0.057,-0.059
GEMIN6 (UniProt Q8WXD5),0.066,0.015,-0.108,0.099,-0.005,-0.04,-0.12,0.015,-0.139,-0.106
GCLM (UniProt P48507),-0.028,0.073,-0.088,-0.075,0.093,0.051,0.074,0.077,-0.022,-0.004
HAT1 (UniProt O14929),0.002,0.006,-0.076,0.01,0.053,0.001,0.071,0.052,-0.055,-0.016
GATD1 (UniProt Q8NB37),0.012,0.028,-0.037,-0.013,-0.084,-0.018,-0.031,-0.025,-0.673 (active),-0.031
GALNT2 (UniProt Q10471),0,-0.042,-0.125,0.002,-0.018,0.033,0.064,-0.021,-0.034,0.005
HDHD2 (UniProt Q9H0R4),0.091,-0.016,-0.023,0.048,-0.01,-0.018,0.033,-0.007,0.131,-0.012
FKBP4 (UniProt Q02790),0.005,-0.071,-0.114,-0.053,0.039,0.035,0.072,0.01,-0.02,-0.029
GSTO1 (UniProt P78417),-0.015,-0.002,0.022,0.001,-0.022,0.058,0.039,-0.047,0.018,-0.022
GLS isoform 3 (UniProt O94925),-0.133,0.154,-0.285,0.01,-0.017,0.019,0.169,0,-0.24,0.071
HAUS4 (UniProt Q9H6D7),0.067,-0.165,0.229,-0.089,0.12,0.01,-0.106,0.095,0.088,-0.08
